Hit rate of the full screen: of about 1,400 compounds, about 1,000 (71%) were called active. So high a share suggests a set chosen from earlier hits. A selection follows. Potency and affinity values are given separately. Unmarked numbers belong to inactive results. How the calls were made is not given here.

The nature of this test: blockers of HIV-1 envelope-mediated cell-cell fusion – cherry-pick, dose response (AID 652057). The settings on record: HeLa-JRFL Env/CEM21 cell fusion, luciferase; series mostly up to 35 µM; activity change, negative = inhibition: at the top concentration.
As for `C=CC[n+]1c(-c2ccc(C)cc2)csc1NNC(=O)Nc1ccccc1`, the “activity change, negative = inhibition” value was -18.4% [at 16 µM]. As to `NC(=S)c1ccc(OCCCc2ccccc2)cc1`, the “activity change, negative = inhibition” value was 19.6%. `O=C1c2cccc(OCc3ccc(F)cc3)c2CCN1Cc1ccccc1`: the “activity change, negative = inhibition” value was -36.6%.

For the molecule `O=C(C[C@H]1C[C@@H]2c3cc(NC(=O)C4CCC4)ccc3O[C@@H]2[C@@H](CO)O1)NCc1ccc2c(c1)OCO2`, the “activity change, negative = inhibition” value is 24.8%. The figure for `C=CCOc1c(Br)cc(CNc2ccc(NC(=O)C(C)C)c(OC)c2)cc1OC` is 15.3%; for `CC1(C)N=C(N)N=C(N)N1CCCCc1ccccc1` it is -26.4%. As for `COc1cc(-c2c(-c3cc(OC)c(OC)c(OC)c3)noc2C)ccc1F`, the “activity change, negative = inhibition” value is 54.8%. The figure for `O=C(CNC(=O)c1cccc(-n2cccc2)c1)Nc1ccccc1Br` is 5.83%. Consider `COc1ccccc1S(=O)(=O)Nc1ccc2c(c1)C(=O)N(C)C[C@@H](OC)[C@@H](C)CN[C@@H](C)CO2`, for which the “activity change, negative = inhibition” value is 11.4%.

Consider `CCCNC(=O)C[C@H]1C[C@H]2c3cc(NC(=O)CN(C)C)ccc3O[C@H]2[C@@H](CO)O1`, for which the “activity change, negative = inhibition” value was 15.8%. For the molecule `COc1ccc(NC(=O)c2ccc(Cl)c(S(=O)(=O)N3CCc4ccccc4C3)c2)cn1`, the “activity change, negative = inhibition” value was -27.9%.

In the case of `O=C(Nc1ccc(F)cc1)Nc1ccc2c(c1)[C@@H]1C[C@H](CC(=O)N3CCCCC3)O[C@@H](CO)[C@@H]1O2`, the “activity change, negative = inhibition” value is -5.66%. Consider `COc1ccccc1Oc1ccc(S(=O)(=O)NCc2ccccn2)cc1`, for which the “activity change, negative = inhibition” value was -14.1%. The figure for `O=C(Nc1ccc(Oc2ccccc2)cc1)c1csc([C@H]2C[C@H](O)[C@@H](CO)O2)n1` is -10.4%; for `COc1ccc(OC)c(-c2cc(C(=O)Nc3c(C)nn(Cc4ccc(Cl)cc4)c3C)no2)c1` it is -26%. As to `CCCCS(=O)(=O)N1CCN(C(=O)C(=O)c2cccc(C(F)(F)F)c2)CC1`, the “activity change, negative = inhibition” value was 10.8%. As for `CCS(=O)(=O)Nc1ccc2c(c1)C(=O)N(C)C[C@H](OC)[C@@H](C)CN(C(=O)C1CCC1)[C@H](C)CO2`, the “activity change, negative = inhibition” value was 12.2%. Take `CN(C)Cc1cn(CC[C@@H]2CC[C@H](N)[C@H](CO)O2)nn1`: the “activity change, negative = inhibition” value is 24.1%. For `Nc1nonc1C(=O)NCCNCc1cc(Br)ccc1OCc1ccccc1F`, the “activity change, negative = inhibition” value is -12.6%. Take `CN1CCN(C(=O)C[C@H]2C[C@@H]3c4cc(NS(C)(=O)=O)ccc4O[C@@H]3[C@H](CO)O2)CC1`: the “activity change, negative = inhibition” value was 9.51%. As to `O=C(Nc1ccc(C(=O)OC2CCCCC2)cc1)c1ccncc1`, the “activity change, negative = inhibition” value was 13.6%.

On to `CCCCOc1ccc(S(=O)(=O)Nc2cccnc2)cc1`, for which the “activity change, negative = inhibition” value was 6.53%.

As for `C[C@H](CO)N1C[C@H](C)[C@@H](CN(C)C(=O)Nc2cccc3ccccc23)OCCCC[C@H](C)Oc2ccc(N(C)C)cc2C1=O`, the “activity change, negative = inhibition” value is -30.6%. Consider `C[C@H]1CN([C@@H](C)CO)C(=O)c2cccc(NC(=O)c3ccncc3)c2O[C@@H]1CN(C)C(=O)Nc1cccc2ccccc12`, for which the “activity change, negative = inhibition” value is 0.94%.

With `O=C(NCc1cccnc1)c1c[nH]c2cc3c(cc2c1=O)OCCO3`, the “activity change, negative = inhibition” value was 47.4%. Take `O=C(C[C@@H]1C[C@H]2c3cc(NC(=O)Nc4ccccc4)ccc3O[C@H]2[C@H](CO)O1)NCc1cccnc1`: the “activity change, negative = inhibition” value was -1.52%.

As for `COc1cc(CSc2nnnn2-c2ccc(C)cc2)cc(OC)c1OC`, the “activity change, negative = inhibition” value is -1.13%. In the case of `c1ccc2c(c1)ncn2CCCCOc1ccc2c(c1)CCC2`, the “activity change, negative = inhibition” value was 1.92% [at 16 µM]. Consider `Cc1ccc(Cn2ncc3c(N4CCN(Cc5ccc(Cl)cc5)CC4)ncnc32)cc1`, for which the “activity change, negative = inhibition” value is -11.6%. In the case of `COc1ccc(C)cc1NC(=O)CCNS(=O)(=O)c1ccc2c(c1)CC(C)N2C(C)=O` (stereo not drawn), the “activity change, negative = inhibition” value was -12.8%. On to `CCOC(=O)C1CCN(C(=O)c2ccc3c(c2)C(=O)N(c2ccccc2C)C3=O)CC1`, for which the “activity change, negative = inhibition” value was 35.1%. `COc1ccc(OCC(=O)Nc2ccccc2N2CCCCC2)cc1`: the “activity change, negative = inhibition” value is 39.9%.

Take `OCC[C@@H]1C[C@@H](O)[C@H](O)[C@]2(OCc3ccccc32)O1`: the “activity change, negative = inhibition” value is -4.52%. On to `c1ccc2c(c1)CCN(c1ncnc3c1[nH]c1ccccc13)C2`, for which the “activity change, negative = inhibition” value was 2.06%.

In the case of `Cc1ccc(Cn2ncc3c(N4CCN(c5ccc(C)cc5)CC4)ncnc32)cc1`, the “activity change, negative = inhibition” value is 35%.

As for `CC(=O)c1ccc(S(=O)(=O)N2CCN(c3nc4c(C)c(C)ccc4cc3C#N)CC2)cc1`, the “activity change, negative = inhibition” value is -11.1%. For the molecule `O=C(C[C@H]1C[C@@H]2c3cc(NC(=O)C4CCC4)ccc3O[C@@H]2[C@@H](CO)O1)NCC(F)(F)F`, the “activity change, negative = inhibition” value was 9.8%.

As to `CCOC(=O)C1CCCN(Cc2nc(N)nc(Nc3ccc(OC)cc3)n2)C1` (stereo not drawn), the “activity change, negative = inhibition” value was -0.574%. The same measure for `CC(=O)C1=C(C)NC(=S)NC1c1ccccc1` (stereo not drawn): 13.6%; for `COC(=O)[C@@]1(Cc2ccc(F)cc2)[C@H]2c3cc(C(=O)N(C)C)n(CCO)c3C[C@H]2CN1C(=O)c1ccccc1`: 13.3%. For the molecule `N#CCSc1nnc(-c2sc3ccccc3c2Cl)o1`, the “activity change, negative = inhibition” value was -11.7%. The figure for `CO[C@H]1CN(C)C(=O)c2cc(NC(C)=O)ccc2OC[C@@H](C)N(Cc2nccs2)C[C@H]1C` is 20.8%; for `CO[C@H]1CN(C)C(=O)c2cc(NS(=O)(=O)c3ccc(Cl)cc3)ccc2OC[C@@H](C)N(C)C[C@@H]1C` it is 19.1%; for `CCNC(=O)C[C@@H]1CC[C@@H]2[C@H](COC[C@@H](O)CN2C(=O)c2ccccn2)O1` it is -7.64%. `CCCNC(=O)C[C@H]1C[C@H]2c3cc(NC(=O)Cc4ccncc4)ccc3O[C@H]2[C@H](CO)O1`: the “activity change, negative = inhibition” value was 0.858%. For `CN(C)C(=O)C[C@H]1C[C@@H]2c3cc(NS(=O)(=O)c4ccc(F)cc4)ccc3O[C@@H]2[C@@H](CO)O1`, the “activity change, negative = inhibition” value is 14.9%.

On to `CS(=O)(=O)Nc1ccc2c(c1)[C@H]1C[C@@H](CC(=O)NCCN3CCCCC3)O[C@@H](CO)[C@H]1O2`, for which the “activity change, negative = inhibition” value is 18.3%.

In the case of `CCCNC(=O)C[C@@H]1C[C@@H]2c3cc(NC(=O)Cc4ccncc4)ccc3O[C@@H]2[C@H](CO)O1`, the “activity change, negative = inhibition” value was 5.24%. Take `COCCNC(=O)C[C@@H]1C[C@H]2c3cc(N(C)C)ccc3O[C@H]2[C@@H](CO)O1`: the “activity change, negative = inhibition” value was 14.4% [at 16 µM]. The figure for `CS(=O)(=O)Nc1ccc2c(c1)[C@H]1C[C@H](CC(=O)NCc3ccc(-c4ccccc4)cc3)O[C@H](CO)[C@H]1O2` is -12.4%; for `CN(C)C(=O)C[C@@H]1C[C@H]2c3cc(NS(=O)(=O)c4ccc(F)cc4)ccc3O[C@H]2[C@H](CO)O1` it is 37.5%.

In the case of `O=C(C[C@@H]1C[C@H]2c3cc(NC(=O)C4CCOCC4)ccc3O[C@H]2[C@@H](CO)O1)NCc1ccccc1`, the “activity change, negative = inhibition” value is 6.66%. Take `O=C(C[C@H]1C[C@@H]2c3cc(NC(=O)C4CCOCC4)ccc3O[C@@H]2[C@H](CO)O1)NCc1ccccc1`: the “activity change, negative = inhibition” value is -0.474%. On to `O=C(C[C@@H]1C[C@@H]2c3cc(NC(=O)C4CCC4)ccc3O[C@@H]2[C@@H](CO)O1)NCc1ccc2c(c1)OCO2`, for which the “activity change, negative = inhibition” value was -14.9%. Consider `O=C(C[C@@H]1C[C@@H]2c3cc(NC(=O)c4ccc5c(c4)OCO5)ccc3O[C@@H]2[C@@H](CO)O1)NCc1ccc(Oc2ccccc2)cc1`, for which the “activity change, negative = inhibition” value is -9.82% [at 30 µM].

As for `CS(=O)(=O)Nc1ccc2c(c1)[C@@H]1C[C@@H](CC(=O)N3CCc4ccccc4C3)O[C@H](CO)[C@@H]1O2`, the “activity change, negative = inhibition” value is 16.9%. For the molecule `CS(=O)(=O)Nc1ccc2c(c1)[C@H]1C[C@H](CC(=O)N3CCc4ccccc4C3)O[C@H](CO)[C@H]1O2`, the “activity change, negative = inhibition” value was 4.05%.

`COC(=O)C[C@@H]1C[C@H]2c3cc(NS(=O)(=O)c4cccc(OC)c4)ccc3O[C@H]2[C@@H](CO)O1`: the “activity change, negative = inhibition” value is 53.6%.

For the origin of these results see PubChem BioAssay AID652057 (Broad Institute, 2013).
